Data on 36 molecules can be found in PubChem BioAssay.

A short description of the assay: HepG2 liver cancer cell viability effects, profiling panel, resazurin fluorescence, 24 h, PK04 Diversity Set (AID 1172). Also: test concentration not given here. The note with it: higher = more signal. A general note: Alamar Blue is a resazurin reagent that responds to reducing activity.
Molecule `N#Cc1ccc(NN2C(C(O)c3ccccc3)C=CC3C(=O)N(c4ccccc4)C(=O)C32)cc1` (stereo unspecified) showed a z-score of -0.822.

In turn, `O=C(NCc1ccccc1)[C@]1(Cc2ccccc2)N=C(c2ccc(OCCCO)cc2)O[C@@H]1c1ccccc1` yielded a z-score of 0.455.

Take `CC(C)CCC[C@@H](C)[C@H]1CC[C@@]2(C)C3=C(CC[C@]12C)[C@@]1(C)CC[C@H](OC(=O)C(C)(C)C)C(C)(C)C1CC3` (stereo partly specified): the z-score is 0.411.

The molecule `NC(=O)NCC#Cc1ccc2c(c1)[C@]1(C(=O)N2)[C@H](c2ccc(OCCO)cc2)N2[C@H](c3ccccc3)[C@H](c3ccccc3)OC(=O)[C@H]2[C@@H]1C(=O)N1CCCCCCC1` returned a z-score of 0.314.

In turn, `[N-]=[N+]=Nc1ccccc1[C@H]1OC(c2ccc(OCCCO)cc2)=N[C@@]1(Cc1ccccc1)C(=O)NCc1ccccc1` displayed a z-score of -0.171.

In turn, `COCCOC(=O)N1C(=O)[C@@]2(c3cc(C#CCC(C(=O)OC)C(=O)OC)ccc31)[C@H](C(=O)N1CCCCCCC1)[C@H]1C(=O)O[C@H](c3ccccc3)[C@H](c3ccccc3)N1[C@@H]2c1ccc(O)cc1` returned a z-score of -0.124.

On to `C=CC[C@]1(C(=O)NCC(O)CO)N=C(c2ccc(OCCCO)cc2)O[C@H]1c1ccccc1N=[N+]=[N-]` (stereo partly specified), for which the z-score worked out at 0.662.

As to `O=C(Nc1cc(Br)ccc1C(=O)NCc1cccc(O)c1)c1ccccc1`, the z-score was -1.11.

Regarding `CC1CC/C=C\[C@H]2OC34C=CCN(c5ccc(Cl)cc5)C(=O)[C@H]3N(C(CO)C(C)C)C(=O)[C@]4(C)C2C(=O)O1` (stereo partly specified), the z-score was -0.328.

In turn, `CC1=C2[C@@H](CCc3ccccc3)OB(O)C[C@@H]2[C@@H]2C(=O)C=CC(=O)[C@@H]2C1` registered a z-score of -0.548.

With `[N-]=[N+]=NCc1ccccc1C[C@]1(C(=O)NCCN2CCOCC2)COC(c2ccc(OCCCO)cc2)=N1`, the z-score is -0.801.

Molecule `COc1ccc(CCNC(=O)[C@@H]2c3ccccc3C(=O)N(Cc3ccccc3)[C@H]2c2ccc(CO)cc2)cc1` came in with a z-score of 0.713.

`C=CC[C@@]1(C(=O)NCC(O)CO)N=C(c2ccc(OCCCO)cc2)O[C@@H]1c1ccccc1` (stereo partly specified) had a z-score of 0.483.

Consider `CO[C@H]1O[C@H](CO)[C@@H](OC(=O)Nc2cccc(F)c2)[C@H](OC(=O)Nc2ccc3c(c2)OCO3)[C@H]1OC(=O)Nc1ccc2c(c1)OCO2`, for which the z-score is -0.252.

The molecule `COc1ccc(C#Cc2ccc3c(c2)[C@]2(C(=O)N3)[C@H](c3ccc(OCCO)cc3)N3[C@H](c4ccccc4)[C@H](c4ccccc4)OC(=O)[C@H]3[C@@H]2C(=O)N2CCN(c3ncccn3)CC2)cc1` registered a z-score of 1.45.

Turning to `COCC(=C=CC[C@@H](O)c1ccccc1OCCO)C[C@@H](O)c1ccccn1`, the z-score was -0.415.

The molecule `CCCN1C(=O)[C@@]2(Cc3ccccc3)N=C(c3ccc(OCCCO)cc3)O[C@H]2c2ccccc21` had a z-score of 0.167.

As to `NC(=O)NCC#Cc1ccc2c(c1)[C@]1(C(=O)N2)[C@H](c2ccc(OCCO)cc2)N2[C@H](c3ccccc3)[C@H](c3ccccc3)OC(=O)[C@H]2[C@@H]1C(=O)N1CCN(c2ncccn2)CC1`, the z-score was 0.21.

Molecule `C=CCC(OC(C)=O)[C@@H]1[C@@H](N(Cc2cccc3ccccc23)C(=O)c2ccc(C)cc2)c2cc(OCCCO)ccc2N1C(=O)c1ccc2ccccc2c1` (stereo partly specified) showed a z-score of 0.924.

Consider `COc1ccc([Si](C)(C)[C@@H]2[C@@H](CC(=O)N(CCO)Cc3ccccc3)O[C@]3(C(=O)N(Cc4ccc(N5CCOC5=O)cc4)c4ccccc43)[C@H]2C)cc1`, for which the z-score is -1.12.

The molecule `COc1ccccc1CN1C(=O)c2ccccc2[C@](Cc2ccccc2I)(C(=O)NCCN2CCOCC2)[C@@H]1c1ccc(CO)cc1` yielded a z-score of -2.07.

The molecule `CN(C)CCCN1C(=O)[C@@]2(Cc3ccccc31)c1ccccc1C(=O)N(Cc1ccccc1)[C@H]2c1ccc(CO)cc1` came in with a z-score of 1.18.

`Cc1ccc(S[C@]2(C(=O)O)CC(=O)N(Cc3ccccc3C(F)(F)F)[C@@H]2c2ccc(CO)cc2)cc1` showed a z-score of 0.44.

Turning to `CCOC(=O)C1=CC[C@@H](c2ccccc2)N(S(=O)(=O)c2ccc(C)cc2)[C@H]1C=C(C)C`, the z-score came out at 0.576.

Molecule `COCCOC(=O)N1C(=O)[C@@]2(c3cc(C#CCNC(N)=O)ccc31)[C@H](C(=O)N1CCCCCCC1)[C@H]1C(=O)O[C@H](c3ccccc3)[C@H](c3ccccc3)N1[C@@H]2c1ccc(OCCO)cc1` registered a z-score of -0.178.

Consider `CC(C)CNC(=O)[C@@]1(C)c2ccccc2C(=O)N(Cc2ccccc2)[C@H]1c1ccc(CO)cc1`, for which the z-score was found to be 0.702.

The molecule `C=CCC(OC(C)=O)[C@@H]1[C@@H](N(Cc2ccc(-c3ccccc3)cc2)C(=O)c2cccc3ccccc23)c2cc(OCCCO)ccc2N1C(=O)c1ccc2ccccc2n1` (stereo partly specified) had a z-score of -0.253.

For `COc1ccc([Si](C)(C)[C@@H]2[C@@H](CCO)O[C@]3(C(=O)N(Cc4ccccc4)c4ccc(N5C(=O)COc6ccccc65)cc43)[C@H]2C)cc1`, the z-score came to 1.52.

In turn, `C=C(COC)/C(=C/C[C@@H](OC(=O)c1ccncc1)c1cccc(OCCO)c1)c1cc(C(=O)OC)ccc1OC` displayed a z-score of -0.114.

Turning to `O=C1NC(=O)C2C1C=CC(C(O)c1ccc3c(c1)OCO3)N2Nc1ccc(Cl)cc1Cl` (stereo unspecified), the z-score was -0.996.

Molecule `[N-]=[N+]=NCc1ccccc1C[C@@]1(C(=O)NCCN2CCOCC2)N=C(c2ccc(OCCCO)cc2)O[C@@H]1c1ccccc1CN=[N+]=[N-]` came in with a z-score of -0.709.

For `C[N+](C)(C)CCCCCCNC(=O)[C@@H]1C[C@@H]2C(=O)NCC(=O)N2[C@@H]1c1ccc(O)cc1`, the z-score was 0.811.

Molecule `COC(=O)[C@@]1(Cc2ccccc2N=[N+]=[N-])N=C(c2ccc(OCCCO)cc2)O[C@H]1c1ccccc1` returned a z-score of -4.36.

`COCCOC(=O)N1C(=O)[C@@]2(c3cc(C#Cc4ccc(OC)cc4)ccc31)[C@H](C(=O)N1CCc3cc(OC)c(OC)cc3C1)[C@H]1C(=O)O[C@H](c3ccccc3)[C@H](c3ccccc3)N1[C@@H]2c1ccc(OCCO)cc1` returned a z-score of -0.562.

`O=C1O[C@H](c2ccccc2)[C@H](c2ccccc2)N2[C@H]1[C@@H](C(=O)N1CCCCCCC1)[C@]1(C(=O)Nc3ccc(C#CCCO)cc31)[C@H]2c1ccc(OCCO)cc1` registered a z-score of 1.08.

Take `CCCC[C@H]1OB(O)C[C@H]2C1=C(COc1ccccc1)Cn1c(=O)n(-c3ccccc3)c(=O)n12`: the z-score is -0.0243.
